Source: PubChem BioAssay (Tox21)
Where “and” joins values, the source holds several entries; their conditions need not be identical. Equal entries are not always repeated. Records with an inconclusive call do not appear. Some compounds were tested as several samples or in several runs, with calls that do not always agree. Calls of active or inactive are those of the source. The call rests on the fitted dose curve. Non-standard residues stand in square brackets, D forms with d. Residues, ends and D or L forms follow the SMILES beside them. pGlu = O=C1CC[C@@H](C(=O)O)N1

Legend:
[1] = molecular target: Acetylcholinesterase (Homo sapiens) (UniProt P22303); experiment: Acetylcholinesterase (AChE) small molecule antagonists: colormetric cell-based qHTS assay (AID 1347395); further: nearly all actives have a fitted effect of over 30% in size; further: potency means the concentration at half of the fitted maximal effect
Sequence of Acetylcholinesterase (Homo sapiens) (P22303 whole entry, looked up): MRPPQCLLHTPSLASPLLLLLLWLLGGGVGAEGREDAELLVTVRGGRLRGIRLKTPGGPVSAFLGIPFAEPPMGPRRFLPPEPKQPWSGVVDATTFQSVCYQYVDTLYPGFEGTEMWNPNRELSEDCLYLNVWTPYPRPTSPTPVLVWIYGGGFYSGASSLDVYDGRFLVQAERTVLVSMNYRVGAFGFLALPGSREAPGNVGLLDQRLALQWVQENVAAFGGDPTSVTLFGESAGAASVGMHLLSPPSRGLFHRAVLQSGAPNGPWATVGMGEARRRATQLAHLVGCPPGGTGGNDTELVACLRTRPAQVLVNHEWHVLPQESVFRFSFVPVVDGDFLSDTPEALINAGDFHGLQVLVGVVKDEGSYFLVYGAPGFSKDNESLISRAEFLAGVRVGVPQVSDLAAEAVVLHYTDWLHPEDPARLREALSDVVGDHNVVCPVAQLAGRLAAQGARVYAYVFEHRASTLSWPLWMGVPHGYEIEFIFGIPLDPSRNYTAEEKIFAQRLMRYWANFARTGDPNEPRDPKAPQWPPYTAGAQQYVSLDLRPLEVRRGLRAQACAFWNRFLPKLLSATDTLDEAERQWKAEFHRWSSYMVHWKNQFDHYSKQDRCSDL
Summary of the method: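 Endogenous AChE of human neuroblastoma SH-SY5Y cells was measured with an Ellman-type DTNB/acetylthiocholine mix. Compound pretreatment lasted 30 min at 37 C; substrate reaction ran 90 min at 37 C.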

[2] = molecular target: Acetylcholinesterase (Homo sapiens) (UniProt P22303); experiment: Acetylcholinesterase (AChE) small molecule antagonists: enzyme-based qHTS assay (AID 1347397); conditions: Potency: AChE enzyme activity inhibition; outcome: AChE enzyme activity inhibition; further: nearly all actives have a fitted effect of over 55% in size; further: potency means the concentration at half of the fitted maximal effect
Summary of the method: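 Tox21 library chemicals are tested in qHTS format against recombinant human AChE. The enzyme, dispensed at 50 mU/mL, sits with compound for 30 min at room temperature. A DTNB–acetylthiocholine cocktail follows, and colour is read after 10 min.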

[3] = molecular target: Acetylcholinesterase (Homo sapiens) (UniProt P22303); experiment: Acetylcholinesterase (AChE) small molecule antagonists: fluorescence cell-based qHTS assay (AID 1347398); conditions: Potency: AChE activity; outcome: AChE activity; further: nearly all actives have a fitted effect of over 50% in size; further: potency means the concentration at half of the fitted maximal effect
Summary of the method: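 Cellular AChE inhibition: SH-SY5Y cells treated with test chemical for 30 min at 37 C, then acetylthiocholine hydrolysis followed over 40 min at room temperature via thiocholine-reactive Thiolite Green fluorescence (490/520 nm).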

[4] = molecular target: Acetylcholinesterase (Homo sapiens) (UniProt P22303); experiment: Acetylcholinesterase (AChE) small molecule antagonists: enzyme-based qHTS assay with human liver microsomes (AID 1347399); conditions: Potency: qHTS inhibition; outcome: qHTS inhibition; further: nearly all actives have a fitted effect of over 60% in size
Summary of the method: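 Recombinant human AChE (50 mU/mL in the enzyme mix) and human liver microsomes (0.25 mg/mL final) were preincubated with compound and NADPH (0.25 mg/mL final) for 30 min at 37 C. Acetylthiocholine/DTNB was then added; thiocholine was read colorimetrically after 10 min at room temperature.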
On the % scale 0 is the no-effect control and ±100 the full control effect.

O=C(O)CN(CC(=O)O)CC(=O)O
inactive: Potency [1] | Potency [2] | Potency [3] | Potency [4]

CCN(CCC#N)c1ccccc1
inactive: Potency [1] | Potency [2] | Potency [3] | Potency [4]

CCCCNS(=O)(=O)c1ccccc1
inactive: Potency [1] | Potency [2] | Potency [3] | Potency [4]

CC(=O)N(CC(O)CN(C(C)=O)c1c(I)c(C(=O)NCC(O)CO)c(I)c(C(=O)NCC(O)CO)c1I)c1c(I)c(C(=O)NCC(O)CO)c(I)c(C(=O)NCC(O)CO)c1I (stereo not given)
inactive: Potency [1] | Potency [2] | Potency [3] | Potency [4]

CCNC(=O)[C@@H]1CCCN1C(=O)[C@H](CCCN=C(N)N)NC(=O)[C@H](CC(C)C)NC(=O)CNC(=O)[C@H](Cc1ccc(O)cc1)NC(=O)[C@H](CO)NC(=O)[C@H](Cc1c[nH]c2ccccc12)NC(=O)[C@H](Cc1cnc[nH]1)NC(=O)[C@@H]1CCC(=O)N1 ([pGlu]HWSYGLRP-NHEt)
inactive: Potency [1] | Potency [2] | Potency [3] | Potency [4]

CCCCOCCOCCOCCOCCO
inactive: Potency [1] | Potency [2] | Potency [3] | Potency [4]

CCOC(=O)C(C)C(C)=O (stereo not given)
inactive: Potency [1] | Potency [2] | Potency [3] | Potency [4]

Cc1ccccc1C=O
inactive: Potency [1] | Potency [2] | Potency [3] | Potency [4]

CCN1CCCC1CN (stereo not given)
inactive: Potency [1] | Potency [2] | Potency [3] | Potency [4]

Oc1c(Cl)cc(Cl)cc1Sc1cc(Cl)cc(Cl)c1O
active: Potency [2] 40 µM and 72.2 µM and 56.4 µM
inactive: Potency [1] | Potency [3] | Potency [4]

CCCCCCC(CO)CCCC (stereo not given)
inactive: Potency [1] | Potency [2] | Potency [3] | Potency [4]

Cc1cc2cc3c(C)cc(=O)oc3c(C)c2o1
inactive: Potency [1] | Potency [2] | Potency [3] | Potency [4]

C=C(C)C(=O)OCCN(CC)CC
inactive: Potency [1] | Potency [2] | Potency [3] | Potency [4]

O=[N+]([O-])c1c(Cl)cc(Cl)cc1Cl
inactive: Potency [1] | Potency [2] | Potency [3] | Potency [4]

CC1(C)CCC[C@]2(C)[C@H]3CC(=O)O[C@]3(C)CC[C@@H]12
inactive: Potency [1] | Potency [2] | Potency [3] | Potency [4]

CN1CCC[C@@H]1Cc1c[nH]c2ccc(CCS(=O)(=O)c3ccccc3)cc12
inactive: Potency [1] | Potency [2] | Potency [3] | Potency [4]

CCCCCCCCC(=O)OCC
inactive: Potency [1] | Potency [2] | Potency [3] | Potency [4]

C[Si](C)(C)O[Si](C)(C)O[Si](C)(C)C
inactive: Potency [1] | Potency [2] | Potency [3] | Potency [4]

C[C@]12CC[C@@H]3c4ccc(O)cc4CC[C@H]3[C@@H]1CC[C@@H]2O
inactive: Potency [1] | Potency [2] | Potency [3] | Potency [4]

O=C(O)C1=NN(c2ccc(S(=O)(=O)O)cc2)C(=O)C1
inactive: Potency [1] | Potency [2] | Potency [3] | Potency [4]

CCCNCCC
inactive: Potency [1] | Potency [2] | Potency [3] | Potency [4]

O=S(=O)(O)c1cc(S(=O)(=O)O)c2c(N=Nc3ccccc3)c(O)ccc2c1
inactive: Potency [1] | Potency [2] | Potency [3] | Potency [4]

O=C1C(CCS(=O)c2ccccc2)C(=O)N(c2ccccc2)N1c1ccccc1 (stereo not given)
inactive: Potency [1] | Potency [2] | Potency [3] | Potency [4]

CCN=C1C=CC(=C(c2ccc(N(CC)CC)cc2)c2ccc(N(CC)CC)cc2)c2ccccc21
inactive: Potency [4]
active: Potency [1] 62.9 µM | Potency [2] 19.9 µM | Potency [3] 39.7 µM

Cc1cccc(C)c1NC(=O)CC12CCCN1CCC2
inactive: Potency [1] | Potency [2] | Potency [3] | Potency [4]

On1nnc2ccccc21
inactive: Potency [1] | Potency [2] | Potency [3] | Potency [4]

CNS(=O)(=O)Cc1ccc2[nH]cc(CCN(C)C)c2c1
inactive: Potency [1] | Potency [2] | Potency [3] | Potency [4]

CCc1cc(C(C)(C)C)c(O)c(C(C)(C)C)c1
inactive: Potency [1] | Potency [2] | Potency [3] | Potency [4]

Cc1cn([C@H]2C[C@H](F)[C@@H](CO)O2)c(=O)[nH]c1=O
inactive: Potency [1] | Potency [2] | Potency [3] | Potency [4]

CC1=CC(C)(C)Nc2ccccc21
inactive: Potency [1] | Potency [2] | Potency [3] | Potency [4]

Clc1cc(Cl)c(Cl)c(Cl)c1Cl
inactive: Potency [1] | Potency [2] | Potency [3] | Potency [4]

Oc1ccc(Oc2ccccc2)cc1
inactive: Potency [1] | Potency [2] | Potency [3] | Potency [4]

CCN1CCc2nc(N)oc2CC1
inactive: Potency [1] | Potency [2] | Potency [3] | Potency [4]

C/C(=C(\CCOP(=O)(O)O)SC(=O)c1ccccc1)N(C=O)Cc1cnc(C)nc1N
inactive: activity, negative = inhibition [1] -0.469% [at 10.5 µM] | activity change, negative = inhibition [2] 0.584% [at 10.5 µM] | activity change, negative = inhibition [3] 5.35% [at 10.5 µM] | activity change, negative = inhibition [4] -1.26% [at 10.5 µM]

O=C1OC2(c3cc(Br)c(O)c(Br)c3Oc3c2cc(Br)c(O)c3Br)c2c(Cl)c(Cl)c(Cl)c(Cl)c21
inactive: Potency [1] | Potency [2] | Potency [3] | Potency [4]

[Na+]
inactive: Potency [1] | Potency [2] | Potency [3] | Potency [4]

c1c[nH]cn1
inactive: Potency [1] | Potency [2] | Potency [3] | Potency [4]

CC1=CCC(=O)O1
inactive: Potency [1] | Potency [2] | Potency [3] | Potency [4]

CN1C(C(=O)Nc2ccccn2)=C(O)c2ccccc2S1(=O)=O
inactive: Potency [1] | Potency [2] | Potency [3] | Potency [4]

SCCc1cnccn1
inactive: Potency [1] | Potency [2] | Potency [3] | Potency [4]

O=C(c1ccccc1)c1ccc2n1CCC2C(=O)O (stereo not given)
inactive: Potency [1] | Potency [2] | Potency [3] | Potency [4]

CC1=CC[C@H]2C[C@@H]1C2(C)C
inactive: Potency [1] | Potency [4]
32 µM (active) and inactive: Potency [3]
63.9 µM (active) and inactive: Potency [2]

Nc1ccc2cc(S(=O)(=O)O)ccc2c1
inactive: Potency [1] | Potency [2] | Potency [3] | Potency [4]

Cn1nnc2c(C(N)=O)ncn2c1=O
inactive: Potency [1] | Potency [2] | Potency [3] | Potency [4]

CC(C)NC(=O)c1ccccc1N
inactive: Potency [1] | Potency [2] | Potency [3] | Potency [4]

Cc1ccc(O)c(C(=O)c2ccccc2)c1
inactive: Potency [1] | Potency [2] | Potency [3] | Potency [4]

C=C(C)C(=O)OCCOC(=O)CC(C)=O
inactive: Potency [1] | Potency [2] | Potency [3] | Potency [4]

N=C(N)N
inactive: Potency [1] | Potency [2] | Potency [3] | Potency [4]

S=c1nc[nH]c2nc[nH]c12
inactive: Potency [1] | Potency [2] | Potency [3] | Potency [4]

S=C1NC=NC2N=CNC12 (stereo not given)
inactive: Potency [1] | Potency [2] | Potency [3] | Potency [4]

O=c1[nH]c2ccccc2n1CCCN1CCN(C(c2ccccc2)c2ccccc2)CC1
inactive: Potency [1] | Potency [2] | Potency [3] | Potency [4]

CC(O)CN(CCN(CC(C)O)CC(C)O)CC(C)O (stereo not given)
inactive: Potency [1] | Potency [2] | Potency [3] | Potency [4]

C=C(C)C(=O)Nc1ccc(Cl)c(Cl)c1
inactive: Potency [1] | Potency [2] | Potency [3] | Potency [4]

COC1=CC(=O)C[C@@H](C)[C@]12Oc1c(Cl)c(OC)cc(OC)c1C2=O
inactive: Potency [1] | Potency [2] | Potency [3] | Potency [4]

CCOC=C(C(=O)OCC)C(=O)OCC
inactive: Potency [1] | Potency [2] | Potency [3] | Potency [4]

NC(=O)N(O)[C@@H]1COc2cc(OCc3ccccc3)ccc21
inactive: Potency [1] | Potency [2] | Potency [3] | Potency [4]

ClC1=C(Cl)C1(Cl)Cl
inactive: Potency [1] | Potency [2] | Potency [3] | Potency [4]

CC(C)N(C)C
inactive: Potency [1] | Potency [2] | Potency [3] | Potency [4]

CC[C@H]1OC(=O)[C@H](C)[C@@H](O[C@H]2C[C@@](C)(OC)[C@@H](O)[C@H](C)O2)[C@H](C)[C@@H](O[C@@H]2O[C@H](C)C[C@H](N(C)C)[C@H]2O)[C@](C)(O)C[C@@H](C)C(=O)[C@H](C)[C@@H](O)[C@]1(C)O
inactive: Potency [1] | Potency [2] | Potency [3] | Potency [4]

NC(=O)CCCCC1CCSS1 (stereo not given)
inactive: Potency [1] | Potency [2] | Potency [3] | Potency [4]
